Source: PubChem BioAssay (Tox21)
Inconclusive results are not listed. More than one record can exist for a structure, and the calls need not agree. Calls of active or inactive are those of the source. Unless noted, the call rests on the fitted dose curve; in most records, active means well fitted curve in the direction sought with a large enough effect in the repeat runs; inconclusive means weak or mixed curves; inactive means no such curve, though single readings can be large; an effect the other way counts as inactive or inconclusive.

Columns and labels:
[1] = biological target: Thyrotropin-releasing hormone receptor (Homo sapiens) (UniProt P34981); test: qHTS assay to identify small molecule agonists of the thyrotropin-releasing hormone receptor (TRHR) signaling pathway (AID 1346891; calls by dose curve;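 further: HEK293 cells expressing TRHR with calcium dye readout; series mostly up to about 58 µM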)
Thyrotropin-releasing hormone receptor (Homo sapiens), sequence (P34981 whole entry, looked up): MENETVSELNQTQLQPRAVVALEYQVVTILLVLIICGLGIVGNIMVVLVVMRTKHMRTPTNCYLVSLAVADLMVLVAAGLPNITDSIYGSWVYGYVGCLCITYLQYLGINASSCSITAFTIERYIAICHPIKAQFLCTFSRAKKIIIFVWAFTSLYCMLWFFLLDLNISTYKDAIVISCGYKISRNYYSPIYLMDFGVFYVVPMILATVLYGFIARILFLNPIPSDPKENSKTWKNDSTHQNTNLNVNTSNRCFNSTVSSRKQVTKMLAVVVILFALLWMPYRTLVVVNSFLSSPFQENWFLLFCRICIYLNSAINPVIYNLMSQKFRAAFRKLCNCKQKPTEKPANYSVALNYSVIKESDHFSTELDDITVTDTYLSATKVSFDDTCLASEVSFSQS
Summary of the method: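 HEK293/TRHR cells, 1500 per well, 18 h 37 °C; Ca dye 2 h 37 °C; pin-tool compound addition (agonist mode); kinetic fluorescence 3 min, 1 s reads; 15 concentrations, triplicate.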

[2] = Human pregnane X receptor (PXR) small molecule agonists, qHTS cell viability counter screen (AID 1346977); further: nearly all actives have a fitted effect of over 50% in size
Summary of the method: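 Fluorescence read-out (CellTiter-Fluor) of viability in PXR-Luc HepG2 cells, multiplexed with the luciferase agonist read. Compounds in DMSO added after 5hr plating; 24hr total exposure at 37C, 5% CO2.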

[3] = Caspase-3/7 induction in HepG2 cells by small molecules, qHTS assay (AID 1346978); further: nearly all actives have a fitted effect of over 15% in size
Summary of the method: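 Wild-type HepG2 cells, 2,000/well, settled 5 hr at 37 C and 5% CO2, then compound-treated for 17 hr; caspase-3/7 activity read by luminescent Caspase-Glo 3/7 after 30 min at room temperature.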

[4] = Caspase-3/7 induction in CHO-K1 cells by small molecules, qHTS cell viability counter screen (AID 1346979); further: nearly all actives have a fitted effect of over 35% in size
Summary of the method: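 CHO-K1 wt, 1,500 cells/well; 5hr pre-incubation 37C/5% CO2; compound pin transfer (DMSO); 16hr exposure; CellTiter-Fluor added, 1hr, fluorescence read.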

[5] = Caspase-3/7 induction in CHO-K1 cells by small molecules, qHTS assay (AID 1346980); further: nearly all actives have a fitted effect of over 15% in size
Summary of the method: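 Wild-type CHO-K1 cells exposed to compounds for 17hr at 37 C, 5% CO2. Caspase-3/7 activity then measured by Caspase-Glo 3/7 luminescence after 30min at room temperature.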

[6] = Caspase-3/7 induction in HepG2 cells by small molecules, qHTS cell viability counter screen (AID 1346981); further: series mostly up to about 92 µM; nearly all actives have a fitted effect of over 30% in size
Summary of the method: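 Wild-type HepG2 cells (2,000/well) were allowed to settle for 5 hr at 37 C, 5% CO2, then dosed with compounds in DMSO by pin transfer. After 16 hr at 37 C, CellTiter-Fluor was added and fluorescence read 1 hr later.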

[7] = biological target: Nuclear receptor subfamily 1 group I member 2 (Homo sapiens) (UniProt O75469); test: Human pregnane X receptor (PXR) small molecule agonists, qHTS assay (AID 1346982); further: nearly all actives have a fitted effect of over 35% in size; further: potency means the concentration at half of the fitted maximal effect
Nuclear receptor subfamily 1 group I member 2 (Homo sapiens), sequence (O75469 whole entry, looked up): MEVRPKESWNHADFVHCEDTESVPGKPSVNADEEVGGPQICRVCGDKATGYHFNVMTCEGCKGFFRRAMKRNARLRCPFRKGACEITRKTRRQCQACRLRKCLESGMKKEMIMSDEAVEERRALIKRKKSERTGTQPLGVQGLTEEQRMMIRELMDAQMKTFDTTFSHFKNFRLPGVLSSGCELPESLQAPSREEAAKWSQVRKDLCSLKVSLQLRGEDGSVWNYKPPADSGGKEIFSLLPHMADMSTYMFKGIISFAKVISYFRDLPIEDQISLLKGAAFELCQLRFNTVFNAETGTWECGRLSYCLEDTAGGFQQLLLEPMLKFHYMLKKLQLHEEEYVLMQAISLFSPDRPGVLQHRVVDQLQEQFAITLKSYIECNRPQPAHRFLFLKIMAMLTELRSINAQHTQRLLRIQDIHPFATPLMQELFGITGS
Summary of the method: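 PXR-Luc HepG2 cells (CYP3A4 promoter-driven luciferase) were seeded in medium with 5% charcoal-stripped FBS, left 5 hr at 37 C, then exposed to compounds in DMSO for 24 hr. Luminescence was read after ONE-Glo addition.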

[8] = biological target: Nuclear receptor subfamily 1 group I member 2 (Rattus norvegicus) (UniProt Q9R1A7); test: Rat pregnane X receptor (rPXR) activation by small molecules, qHTS assay (AID 1346983); details: rPXR luciferase reporter cells, One-Glo luminescence, 24 h; stronger effect = higher value; further: nearly all actives have a fitted effect of over 20% in size
Nuclear receptor subfamily 1 group I member 2 (Rattus norvegicus), sequence (Q9R1A7 whole entry, looked up): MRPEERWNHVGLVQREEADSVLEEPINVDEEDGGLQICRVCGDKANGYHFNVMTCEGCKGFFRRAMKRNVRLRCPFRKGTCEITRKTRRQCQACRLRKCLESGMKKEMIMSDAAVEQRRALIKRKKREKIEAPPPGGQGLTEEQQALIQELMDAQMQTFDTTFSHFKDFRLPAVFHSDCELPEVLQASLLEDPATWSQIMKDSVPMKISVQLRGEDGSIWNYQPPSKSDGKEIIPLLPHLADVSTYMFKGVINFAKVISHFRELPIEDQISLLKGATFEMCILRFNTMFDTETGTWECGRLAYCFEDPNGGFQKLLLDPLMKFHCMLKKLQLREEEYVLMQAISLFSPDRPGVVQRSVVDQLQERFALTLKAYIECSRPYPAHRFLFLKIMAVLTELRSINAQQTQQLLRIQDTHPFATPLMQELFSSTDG
Summary of the method: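 Cell-based rPXR activation assay: rPXR cells, 2,000 per well, rested 5hr at 37 C, then exposed to compounds in DMSO for 24 hr at 37 C. Luciferase activity read by One-Glo luminescence after 30 min at room temperature.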

[9] = biological target: Nuclear receptor subfamily 1 group I member 2 (Homo sapiens) (UniProt O75469); test: CYP3A4 induction through human pregnane X receptor (PXR) by small molecules, qHTS assay (AID 1346984); further: nearly all actives have a fitted effect of over 40% in size; further: potency means the concentration at half of the fitted maximal effect
Summary of the method: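 DPX-2 cells (HepG2 co-transfected with PXR and CYP3A4 promoter-luciferase) treated with compounds 24 h at 37C; luciferin-IPA CYP3A4 substrate 3uM final added for 3 h, then One-Glo; luminescence read. qHTS format.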

[10] = biological target: Acetylcholinesterase (Homo sapiens) (UniProt P22303); test: Acetylcholinesterase (AChE) small molecule antagonists: colormetric cell-based qHTS assay (AID 1347395; calls by dose curve; further: nearly all actives have a fitted effect of over 30% in size)
Acetylcholinesterase (Homo sapiens), sequence (P22303 whole entry, looked up): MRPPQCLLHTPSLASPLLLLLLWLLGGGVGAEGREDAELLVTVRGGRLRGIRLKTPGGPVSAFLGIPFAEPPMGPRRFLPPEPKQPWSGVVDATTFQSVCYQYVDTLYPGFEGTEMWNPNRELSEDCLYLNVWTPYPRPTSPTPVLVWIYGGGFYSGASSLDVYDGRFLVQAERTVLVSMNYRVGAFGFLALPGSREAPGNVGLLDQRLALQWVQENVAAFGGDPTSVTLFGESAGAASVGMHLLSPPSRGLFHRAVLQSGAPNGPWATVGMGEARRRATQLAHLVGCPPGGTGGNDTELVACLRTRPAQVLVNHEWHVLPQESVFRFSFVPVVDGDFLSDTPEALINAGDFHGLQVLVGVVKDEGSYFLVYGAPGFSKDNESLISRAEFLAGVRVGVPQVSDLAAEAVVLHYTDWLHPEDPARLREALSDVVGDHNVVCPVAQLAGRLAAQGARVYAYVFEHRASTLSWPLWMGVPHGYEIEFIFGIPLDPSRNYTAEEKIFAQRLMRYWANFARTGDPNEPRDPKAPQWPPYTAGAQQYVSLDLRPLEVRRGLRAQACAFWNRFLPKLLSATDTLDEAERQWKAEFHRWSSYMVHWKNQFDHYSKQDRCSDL
Summary of the method: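 SH-SY5Y cells; cpd 30 min 37 C; + DTNB/acetylthiocholine, 90 min 37 C; colorimetric thiocholine read; qHTS.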
On the % scale 0 is the no-effect control and ±100 the full control effect.

COc1ccc2c(C(=O)c3ccc(Cl)cc3)c(C)n(CC(=O)O)c2c1
inactive: outcome [1] | Potency [2] | outcome [3] | Potency [4] | outcome [5] | Potency [6] | Potency [7]

ClC1=C(Cl)C2(Cl)C(CBr)CC1(Cl)C2(Cl)Cl (stereo not drawn)
inactive: outcome [1] | Potency [2] | outcome [3] | Potency [4] | outcome [5] | Potency [6] | max activation [8] 0.545% | Potency [9] | Potency [10]
48.6 µM (active) and inactive: Potency [7]

CCNP(=S)(OC)O/C(C)=C/C(=O)OC(C)C (stereo not drawn)
active: Potency [7] 9.69 µM
inactive: outcome [1] | Potency [2] | outcome [3] | Potency [4] | outcome [5] | Potency [6]

CCN(CC)CCOC(=O)C(O)(c1ccccc1)c1ccccc1
inactive: outcome [1] | Potency [2] | outcome [3] | Potency [4] | outcome [5] | Potency [6] | Potency [7] | max activation [8] -2.47% | Potency [9] | Potency [10]

CCC(=O)OC1(c2ccccc2)CCN(C)CC1
inactive: outcome [1] | Potency [2] | outcome [3] | Potency [4] | outcome [5] | Potency [6] | Potency [7]

CC1=C2[C@H]3OC(=O)[C@@H](C)[C@@H]3CC[C@@]2(C)C=CC1=O
inactive: outcome [1] | Potency [2] | outcome [3] | Potency [4] | outcome [5] | Potency [6] | max activation [8] 8.61% | Potency [10]
active: Potency [7] 7.5 µM | Potency [9] 11.2 µM

C[C@]12C=CC(=O)C=C1CC[C@@H]1[C@@H]2CC[C@@]2(C)[C@H]1CC[C@]2(C)O
inactive: outcome [1] | Potency [2] | outcome [3] | Potency [4] | outcome [5] | Potency [6] | Potency [7] | max activation [8] -4.23% | Potency [9] | Potency [10]

CNC(=O)NC(O)C(Cl)(Cl)Cl (stereo not drawn)
inactive: outcome [1] | Potency [2] | outcome [3] | Potency [4] | outcome [5] | Potency [6] | Potency [7] | max activation [8] -4.06% | Potency [9] | Potency [10]

N[C@@H]1C[C@H]1c1ccccc1
inactive: outcome [1] | Potency [2] | outcome [3] | Potency [4] | outcome [5] | Potency [6] | Potency [7] | max activation [8] -1.36% | Potency [9] | outcome [10]

CCCCCCC(=O)CCCCCC/C=C/C[C@@H](O)[C@H](O)[C@@](N)(CO)C(=O)O
inactive: activation [1] 0.008% [at 11.8 µM] | activity change, negative = cytotoxicity [2] 6.98% [at 19 µM] | caspase activation [3] 0.643% [at 19 µM] | activity change, negative = cytotoxicity [4] 4.97% [at 19 µM] | caspase-3/7 activation [5] 2.67% [at 19 µM] | activity change, negative = cytotoxicity [6] 5.08% [at 19 µM] | activation [7] -4.6% [at 19 µM] | max activation [8] -5.78% | Potency [9] | activity, negative = inhibition [10] 0.986% [at 23.6 µM]

C=C1CC[C@@]2(O)[C@H]3Cc4ccc(O)c5c4[C@@]2(CCN3CC2CC2)[C@H]1O5
inactive: outcome [1] | Potency [2] | outcome [3] | Potency [4] | outcome [5] | Potency [6] | Potency [7] | max activation [8] 0.729% | Potency [9] | Potency [10]

ClCC1CO1 (stereo not drawn)
inactive: outcome [1] | Potency [2] | outcome [3] | Potency [4] | outcome [5] | Potency [6] | Potency [7] | max activation [8] -3.74% | Potency [9] | Potency [10]

NC(=O)CS(=O)C(c1ccccc1)c1ccccc1 (stereo not drawn)
inactive: outcome [1] | Potency [2] | outcome [3] | Potency [4] | outcome [5] | Potency [6] | Potency [7] | max activation [8] -0.488% | Potency [9] | Potency [10]

CC(Cl)(Cl)Cl
inactive: outcome [1] | Potency [2] | outcome [3] | Potency [4] | outcome [5] | Potency [6] | Potency [7] | Potency [10]

COC(=O)c1ccccc1CS(=O)(=O)NC(=O)Nc1nc(OC)cc(OC)n1
inactive: outcome [1] | Potency [2] | outcome [3] | Potency [4] | outcome [5] | Potency [6] | Potency [10]
active: Potency [7] 34.4 µM

COc1cc(CC(C)N)cc(OC)c1OC (stereo not drawn)
inactive: outcome [1] | Potency [2] | outcome [3] | Potency [4] | outcome [5] | Potency [6] | Potency [7] | Potency [10]

CCCC[N+](=O)[O-]
inactive: outcome [1] | Potency [2] | outcome [3] | Potency [4] | outcome [5] | Potency [6] | Potency [7] | Potency [10]

Nc1c(Cl)c(F)nc(OCC(=O)O)c1Cl
inactive: outcome [1] | Potency [2] | outcome [3] | Potency [4] | outcome [5] | Potency [6] | Potency [7] | Potency [10]

CCCOC(=O)c1cncn1C(C)c1ccccc1 (stereo not drawn)
inactive: outcome [1] | Potency [2] | outcome [3] | Potency [4] | outcome [5] | Potency [6] | Potency [7] | Potency [10]

C=CC=O
inactive: outcome [1] | Potency [2] | outcome [3] | Potency [4] | outcome [5] | Potency [6] | Potency [7] | Potency [10]

CCc1ccc(C2CCNCC2)cc1
inactive: outcome [1] | Potency [2] | outcome [3] | Potency [4] | outcome [5] | Potency [6] | Potency [7] | Potency [10]

CC(C)(C)C(=O)Cl
inactive: outcome [1] | Potency [2] | outcome [3] | Potency [4] | outcome [5] | Potency [6] | Potency [7] | Potency [10]
